Our source for the outcome values is PubChem BioAssay (EPA / NIEHS).

Active and inactive are the calls of the source. The calls were made as follows: active = hit-call score of the fitted dose curve at least 0.9, where 1 is the maximum; inactive = score below 0.9.

The target of the test is Transcription factor E2F1 (Homo sapiens) (UniProt Q01094). As to the kind of experiment: ATG_E2F_CIS: Attagene CIS-FACTORIAL HepG2 Assay for human E2F Transcription Factor 1 (AID 2282935). The conditions noted are these: HepG2 Attagene cis-reporter, E2F reporter RNA transcripts; actives raise or lower the signal. The protocol: ATG_CIS is a cell-based, multiplexed-readout assay that uses HepG2, a human liver cell line, with measurements taken at 24 hours after chemical dosing in a 24-well plate.ATG_E2F_CIS is one of 52 assay component(s) measured or calculated from the ATG_CIS assay. It is designed to make measurements of mRNA induction, a form of inducible reporter, as detected with fluorescence intensity signals by Reverse transcription polymerase chain reaction (RT-PCR) and Capillary electrophoresis technology.Data from the assay component ATG_E2F_CIS was analyzed into 1 assay endpoint. This assay endpoint, ATG_E2F_CIS, was analyzed with bidirectional fitting relative to DMSO as the negative control and baseline of activity. Using a type of inducible reporter, measures of mRNA for gain or loss-of-signal activity can be used to understand the reporter gene at the transcription factor-level as they relate to the gene E2F1. Furthermore, this assay endpoint can be referred to as a primary readout, because this assay has produced multiple assay endpoints where this one serves a reporter gene function. To generalize the intended target to other relatable targets, this assay endpoint is annotated to the dna binding intended target family, where the subfamily is E2F transcription factor.
Sequence of Transcription factor E2F1 (Homo sapiens) (Q01094 whole entry, looked up): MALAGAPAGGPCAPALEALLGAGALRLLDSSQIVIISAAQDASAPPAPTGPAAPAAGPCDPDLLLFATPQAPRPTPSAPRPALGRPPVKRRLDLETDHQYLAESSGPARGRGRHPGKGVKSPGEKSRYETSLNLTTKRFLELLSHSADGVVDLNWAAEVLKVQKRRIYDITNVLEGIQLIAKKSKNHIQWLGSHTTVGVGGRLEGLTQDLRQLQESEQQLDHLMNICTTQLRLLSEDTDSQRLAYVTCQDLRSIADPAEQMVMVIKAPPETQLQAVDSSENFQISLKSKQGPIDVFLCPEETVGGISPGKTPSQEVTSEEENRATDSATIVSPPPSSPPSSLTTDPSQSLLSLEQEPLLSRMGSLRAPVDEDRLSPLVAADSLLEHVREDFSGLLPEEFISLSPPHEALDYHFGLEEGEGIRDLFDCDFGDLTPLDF
Human liver HepG2 cells are transiently transfected with multiple reporter transcription units (MRTUs) in 6-well plates using FuGene 6 reagent (Roche; 3 ml FuGene/1 mg DNA). The MRTU constructs are regulated by a cis-regulating element (promoter). […] A major difference between the CIS and TRANS system is that in CIS activities of endogenous TFs are measured, whereas the TRANS assay evaluates changes in activities of exogenous, chimeric NR-Gal4 proteins. […] At the end of 24 hour incubation, total RNA was isolated using TriZol reagent (Invitrogen). The isolated RNA is then reverse-transcribed using oligo(dT) primer and Mo-MLV reverse transcriptase (Invitrogen) with DNAse I (Ambion) treatment for 30 min. The one-tenth of the produced cDNA was amplified by PCR using Taq DNA polymerase (Invitrogen) and two reporter sequence-specific primers. The PCR products were fluorescently labeled by primer extension with 6-arboxyfluorescein (6-FAM) 5'-labeled reporter sequence-specific primer (2 min at 95 C, 20 s at 68 C and 10 min at 72 C) and these products were digested with 5U of HpaI (New England Biolabs) for 2h at 37 C. The fragments were purified using Qiaquick PCR columns (Qiagen), analyzed on an ABI 3130xL genetic analyzer (Applied Biosystems) with peak positions identified by using a set of X-rhodamine (ROX)-labeled MapMarker1000 molecular weight standards (BioVentures). The raw capillary electrophoresis data was processed using Attagraph software (Attagene).
On to `C=Cc1ccc(C(C)(C)C)cc1`, for which the outcome was inactive.
The result for `COC(=O)Nc1ccc(Cl)c(Cl)c1` reads “inactive”; that for `O=CCc1ccccc1`, “inactive”; that for `Nc1c(S(=O)(=O)O)cc(Br)c2c1C(=O)c1ccccc1C2=O`, “inactive”.
In the case of `COC(=O)C=C(C)CCC=C(C)C` it was “inactive”; in that of `CN(C)c1cccc(O)c1`, “inactive”; in that of `C[Si]1(C)O[Si](C)(C)O[Si](C)(C)O1`, “inactive”.
In the case of `CC(=O)C(C)O` (stereo not given) it was “inactive”; in that of `O=C1CCCC=CCCCCCCCCCC1`, “inactive”; in that of `O=C1OC(=O)c2c(Cl)c(Cl)c(Cl)c(Cl)c21`, “inactive”.
For `CC1C2CC(CC2C2CCCC(O)C2)C1(C)C` (stereo not given), the result was inactive.
The result for `COc1cc(CCC(C)=O)ccc1O` reads “inactive”.
The result for `CC(C)(C)c1ccc(C(=O)O)cc1` reads “inactive”; that for `Cc1ccc(S(=O)(=O)Oc2ccc(N=Nc3ccc(-c4ccc(N=Nc5c(O)ccc6cc(S(=O)(=O)O)cc(S(=O)(=O)O)c56)c(C)c4)cc3C)cc2)cc1`, “inactive”; that for `C=C(CC(=O)O)C(=O)O`, “inactive”.
The result for `Cc1ccc(N)c(S(=O)(=O)O)c1` reads “inactive”; that for `C[C@H](CCC(=O)NCC(=O)O)[C@H]1CC[C@H]2[C@@H]3[C@H](O)C[C@@H]4C[C@H](O)CC[C@]4(C)[C@H]3C[C@H](O)[C@]12C`, “inactive”; that for `IC(I)I`, “inactive”.
Take `NC1CCCCC1N` (stereo not given): the molecule was classed as inactive.
As for `Nc1ccc(Cl)c([N+](=O)[O-])c1`, the call was inactive.
In the case of `C[Si](C)(C)O[Si](C)(C)C` it was “inactive”.
Turning to `CCCCCCCCCCCCCC(=O)OCC(O)CO` (stereo not given), the result was inactive.
In the case of `CC1CCC(C(C)C)C(O)C1` (stereo not given) it was “inactive”; in that of `CCCCCCCCCCCCCCN(CCO)CCO`, “inactive”.
For `CC/C=C\CCOC(=O)CC`, the outcome was inactive.
In the case of `O=C(CS)OCCOC(=O)CS` it was “inactive”; in that of `CCCCCCCCCC(C)C=O` (stereo not given), “inactive”.
As to `CCC1CCCCC1`, the result was inactive.
In the case of `COC(=O)c1ccc(C)cc1C1=NC(C)(C(C)C)C(=O)N1` (stereo not given) (tested in a mixture with another compound) it was “inactive”; in that of `Cc1ccc2c(c1)C(=O)OC2=O`, “inactive”.
As for `CC(C)c1ccccc1O`, the call was inactive.
For `CC1(C)C(=O)N(Cl)C(=O)N1Br`, the result was inactive.
In the case of `CC1(C)COCN1` it was “inactive”.
For `CC(C)C(OC(=O)c1ccccc1)C(C)(C)COC(=O)c1ccccc1` (stereo not given), the outcome was inactive.
On to `CCCC[P+](CCCC)(CCCC)CCCC`, for which the outcome was inactive.
In the case of `c1ccc2cc(Nc3ccc(Nc4ccc5ccccc5c4)cc3)ccc2c1` it was “inactive”.
Turning to `CC(=O)O[C@H]1C[C@@H]2CC[C@@]1(C)C2(C)C`, the molecule was classed as inactive.
As for `CC(=O)CC(=O)Nc1ccccc1`, the molecule was called inactive.
Take `CCOCCOCCOCC`: the result was inactive.
The result for `Oc1c(Cl)cc(Cl)c(Cl)c1Cc1c(O)c(Cl)cc(Cl)c1Cl` reads “inactive”.
